Assay [1] in a line: APR_HepG2_CellCycleArrest_24hr: Apredica 24-hour HepG2 Assay for Cell Cycle Arrest (AID 2282905).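 Also: cell cycle arrest scored as ratio of 2N to 4N nuclear DNA content.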 Conditions: imaging, actives raise or lower the signal. A digest of the protocol: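 Step one: dose HepG2 with test compounds, 0.39–200 uM, 0.5% DMSO, 24 hr. Step two: fix, permeabilize, stain nuclei with Hoechst 33342. Step three: image six fields per well at 20x, quantify DNA content, fit bidirectionally relative to DMSO.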

Assay [2] is described as follows: APR_HepG2_NuclearSize_24hr: Apredica 24-hour HepG2 Assay for Nuclear Size (AID 2282907). Conditions: high-content imaging, actives raise or lower the signal. A digest of the protocol:
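After fixation and permeabilization, 24-hr-treated HepG2 cells were stained with Hoechst 33342 and imaged on an ArrayScan (20x). Doses spanned 0.39–200 uM in duplicate. Nuclear diameter changes in either direction were fitted relative to 0.5% DMSO controls.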

Assay [3] is described as follows: APR_HepG2_CellLoss_24hr: Apredica 24-hour HepG2 Assay for Cell Loss (AID 2282908). Conditions: high-content imaging. An outline of the steps: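 Duplicate wells received compound at ten concentrations (0.39–200 uM; final DMSO 0.5% v/v). After fixation with formaldehyde, nuclei stained with Hoechst 33342 were imaged at 20x. Loss or gain of cell count was fitted relative to DMSO controls.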

Assay [4] is described as follows: APR_HepG2_MicrotubuleCSK_24hr: Apredica 24-hour HepG2 Assay for Microtubule CSK Stabilty (AID 2282909). Conditions: HepG2 microtubule cytoskeleton imaging, actives raise or lower the signal. An outline of the steps:
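Microtubule stability is scored from tubulin immunofluorescence in fixed HepG2 cells imaged at 20x. Cells receive ten compound concentrations up to 200 uM for 24 h; taxol and DMSO serve as positive and negative controls.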

Assay [5] in a line: APR_HepG2_MitoticArrest_24hr: Apredica 24-hour HepG2 Assay for Mitotic Arrest (AID 2282910). Conditions: high-content imaging, actives raise or lower the signal. A digest of the protocol:
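High-content imaging of fixed HepG2 cells labeled with Hoechst 33342 and anti-phospho-histone H3, after 24 h treatment. Ten concentrations 0.39 to 200 uM in duplicate, final DMSO 0.5%; changes fitted both directions relative to DMSO.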

Assay [6] can be described thus: APR_HepG2_MitoMembPot_24hr: Apredica 24-hour HepG2 Assay for Mitochondrial Membrane Potential (AID 2282911). Conditions: imaging, actives raise or lower the signal. An outline of the steps: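 HepG2 cells exposed 24 h to 0.39–200 uM compounds in duplicate, 0.5% v/v DMSO final. MitoTracker Red CMXRos 250 nM loaded 30 min before formaldehyde fixation; high-content imaging at 20x, bidirectional fit versus DMSO.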

Assay [7] is described as follows: APR_HepG2_MitoMass_24hr: Apredica 24-hour HepG2 Assay for Mitochondrial Mass (AID 2282912). Conditions: high-content imaging, actives raise or lower the signal. A digest of the protocol:
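Readout: fluorescence of MitoTracker Red CMXRos (250 nM, added 30 min pre-fixation) in fixed HepG2 cells imaged by HCS. Exposure lasted 24 hr at 0.39–200 uM; increases and decreases were both fitted relative to DMSO.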

Assay [8] in a line: APR_HepG2_p53Act_24hr: Apredica 24-hour HepG2 Assay for p53 Activation (AID 2282913).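 Also: p53 protein immunofluorescence averaged per cell in HepG2 with Hoechst nuclei.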 Conditions: high-content imaging, actives raise or lower the signal. A digest of the protocol:
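HepG2 cells exposed 24 h to compounds at 0.39–200 uM in duplicate, 0.5% v/v DMSO final; fixed, permeabilized, stained with anti-p53 antibody and Hoechst 33342; fluorescence imaging; bidirectional curve fit versus DMSO.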

Assay [9] can be described thus: APR_HepG2_CellCycleArrest_72hr: Apredica 72-hour HepG2 Assay for Cell Cycle Arrest (AID 2282914). Conditions: high-content imaging, actives raise or lower the signal. A digest of the protocol: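 HepG2 cells exposed 72 h in duplicate to 0.39–200 uM compound, 0.5% DMSO final. Formaldehyde-fixed, Hoechst 33342-stained nuclei imaged at 20x, six fields per well; DNA content per valid cell quantified by cell-cycle image analysis, bidirectional fit versus DMSO.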

The nature of assay [10]: APR_HepG2_CellLoss_72hr: Apredica 72-hour HepG2 Assay for Cell Loss (AID 2282915). Conditions: high-content imaging. An outline of the steps:
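Cell number comes from Hoechst 33342-labelled nuclei, imaged at 20x after 3.7% formaldehyde fixation. Dosing was 0.39–200 uM, ten concentrations in duplicate, 0.5% DMSO final, for 72 h. Bidirectional fit relative to DMSO baseline.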

The nature of assay [11]: APR_HepG2_P-H2AX_72hr: Apredica 72-hour HepG2 Assay for H2AX Phosphorylation (AID 2282916).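 Also: phospho-histone H2A.x immunostain intensity per cell marking DNA damage.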 Conditions: imaging, actives raise or lower the signal. An outline of the steps:
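Phospho-H2A.x imaging endpoint in HepG2 after 72 hr compound exposure (0.39–200 uM, duplicate wells). Activity derived by bidirectional curve fitting with DMSO as baseline.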

Assay [12] is described as follows: APR_HepG2_MitoMembPot_72hr: Apredica 72-hour HepG2 Assay for Mitochondrial Membrane Potential (AID 2282917). Conditions: imaging, actives raise or lower the signal. A digest of the protocol:
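Membrane potential read by MitoTracker Red CMXRos (250 nM, 30 min, pre-fixation) fluorescence imaging of HepG2 after 72 hr exposure. Ten concentrations, 0.39–200 uM, duplicate wells, 0.5% DMSO; fitted in both directions against DMSO baseline.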

Assay [13] in a line: APR_HepG2_MitoticArrest_72hr: Apredica 72-hour HepG2 Assay for Mitotic Arrest (AID 2282918). Conditions: high-content imaging, actives raise or lower the signal. An outline of the steps: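 HepG2 cells treated 72 h at 0.39–200 uM, 0.5% DMSO final; formaldehyde-fixed, stained with Hoechst 33342 and phospho-histone H3 antibody, imaged by high-content fluorescence; bidirectional fit versus DMSO.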

A short description of assay [14]: APR_HepG2_P-H2AX_24hr: Apredica 24-hour HepG2 Assay for H2AX Phosphorylation (AID 2282920). Conditions: high-content imaging, actives raise or lower the signal. An outline of the steps:
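HepG2 cells dosed 24 h at 0.39–200 uM (10 points, duplicate, 0.5% DMSO final). Formaldehyde-fixed and permeabilized, then immunostained for phospho-H2A.x with Hoechst. Fluorescence quantified by high-content imaging, fitted bidirectionally versus DMSO.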

Assay [15] in a line: APR_HepG2_StressKinase_72hr: Apredica 72-hour HepG2 Assay for Stress Kinase (AID 2282921). Conditions: HepG2 stress kinase (phospho-c-Jun) imaging, actives raise or lower the signal. A digest of the protocol:
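Stress kinase signal reflects nuclear phospho-c-Jun staining in fixed, permeabilized cells exposed 72 h to compound at 0.39–200 uM; DMSO-normalized, fitted for increases or decreases.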

The nature of assay [16]: APR_HepG2_StressKinase_24hr: Apredica 24-hour HepG2 Assay for Stress Kinase (AID 2282922). Conditions: HepG2 stress kinase (phospho-c-Jun) imaging, actives raise or lower the signal. An outline of the steps:
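High-content imaging of phospho-c-Jun immunofluorescence in fixed, permeabilized HepG2 cells after 24 h dosing. Ten concentrations, 0.39 to 200 uM, run in duplicate at 0.5% v/v DMSO; gain or loss of signal versus DMSO.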

A short description of assay [17]: APR_HepG2_p53Act_72hr: Apredica 72-hour HepG2 Assay for p53 Activation (AID 2282923).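 Also: average cellular p53 protein immunofluorescence intensity in HepG2 cells.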 Conditions: high-content imaging, actives raise or lower the signal. A digest of the protocol: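 Fixed-cell p53 staining (sheep primary, Cy5 secondary) measured by fluorescence imaging following 72 hr treatment at 0.39–200 uM in 0.5% DMSO; DMSO served as negative control and baseline.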

The nature of assay [18]: APR_HepG2_MitoMass_72hr: Apredica 72-hour HepG2 Assay for Mitochondrial Mass (AID 2282924).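 Also: MitoTracker Red CMXRos stain intensity per cell imaged as mitochondrial mass.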 Conditions: high-content imaging, actives raise or lower the signal. A digest of the protocol:
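Readout is imaged MitoTracker Red (250 nM, 30 min, pre-fixation) signal, fitted bidirectionally against DMSO baseline. Human HepG2 liver cells received compound 0.39–200 uM in duplicate for 72 hr, final DMSO 0.5%.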

Assay [19] is described as follows: APR_HepG2_NuclearSize_72hr: Apredica 72-hour HepG2 Assay for Nuclear Size (AID 2282925). Conditions: high-content imaging, actives raise or lower the signal. An outline of the steps:
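Nuclear size was read by high-content imaging of Hoechst 33342 stain after formaldehyde fixation. Compounds ran 72 h on HepG2 at 0.39 to 200 uM, with final DMSO 0.5% v/v. Curves fitted both directions relative to DMSO control.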

Assay [20] in a line: APR_HepG2_MicrotubuleCSK_72hr: Apredica 72-hour HepG2 Assay for Microtubule CSK Stabilty (AID 2282919). Conditions: HepG2 microtubule cytoskeleton, high-content imaging, actives raise or lower the signal. A digest of the protocol:
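High-content imaging of alpha-tubulin staining in fixed HepG2 cells after 72 hr treatment with ten concentrations from 0.39 to 200 uM (0.5% DMSO). Fitting was bidirectional against DMSO; taxol served as positive control.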

Activity calls are given as the source filed them. The calls were made as follows: active = hit-call score of the fitted dose curve at least 0.9, where 1 is the maximum; inactive = score below 0.9.

For `CCN(CC)N=O`, the outcome in assay [1], in [2], in [3], in assay [4], in assay [5] and in assay [6] was inactive. For the same compound, the outcome in [7], in assay [8], in [9], in assay [10], in assay [11] and in [12] was inactive. For the same compound, the call in assay [13], in assay [14], in [15], in [16], in assay [17] and in [18] was inactive. For the same compound, the result in [19] was inactive.

Consider `CN(C)[C@@H]1C(=O)C(C(N)=O)=C(O)[C@@]2(O)C(=O)C3=C(O)c4c(O)cccc4[C@@](C)(O)[C@H]3C[C@@H]12`, for which the compound was classed as inactive in assay [1], in [2], in [3], in assay [4], in assay [5] and in assay [6]. The call in assay [7], in assay [8], in assay [9], in [10], in [11] and in [12] was inactive. The outcome in [13], in [20], in [14], in assay [15], in assay [16] and in assay [17] was inactive. Moreover, the compound was called inactive in [18] and in assay [19].

With `CCC(C)c1ccc(O)cc1` (stereo not given), the compound was classed as inactive in assay [1], in assay [2], in [3], in [4], in assay [5] and in assay [6]. Moreover, the outcome in assay [7], in assay [8], in [9], in assay [10], in assay [11] and in assay [12] was inactive. Further, the outcome in assay [13], in assay [20], in assay [14], in [15], in [16] and in assay [17] was inactive. Besides, the result in [18] and in assay [19] was inactive.

On to `Cc1ccc(N)cc1`, for which the compound was classed as inactive in [1], in assay [2], in [3], in assay [4], in [5] and in assay [6]. The outcome in [7], in assay [8], in assay [9], in assay [10], in [11] and in assay [12] was inactive. Moreover, the compound was classed as inactive in assay [13], in assay [14], in [15], in [16], in [17] and in assay [18]. Besides, the compound was called inactive in assay [19].

With `Nc1ccc(Oc2ccc(N)cc2)cc1`, the result in [1], in assay [2], in [3], in [4], in assay [5] and in assay [6] was inactive. Further, the call in assay [7], in [8], in assay [9], in assay [10], in assay [11] and in assay [12] was inactive. The compound was classed as inactive in assay [13], in [14], in assay [15], in assay [16], in assay [17] and in [18]. Further, the compound was called inactive in assay [19].

For the compound `CCCCCCCCOC(=O)c1ccc(C(=O)OCCCCCCCC)c(C(=O)OCCCCCCCC)c1`, the call in assay [1], in [2], in assay [3], in assay [4], in assay [5] and in [6] was inactive. In addition, the compound was classed as inactive in assay [7], in assay [8], in assay [9], in assay [10], in [11] and in assay [12]. Further, the call in [13], in assay [14], in assay [15], in [16], in assay [17] and in assay [18] was inactive. The compound was classed as inactive in assay [19].

As usually defined, the AC50 is the concentration giving half of the maximal activity seen. Turning to `c1ccc(N=Nc2ccccc2)cc1`, the AC50 in [1] is 63.1 µM (active). For the same compound, the call in assay [2], in [3], in assay [4], in [5], in assay [6] and in assay [7] was inactive. Further, the compound was classed as inactive in assay [8], in assay [9], in assay [10], in [11], in assay [12] and in [13]. Further, the outcome in assay [14], in assay [15], in [16], in assay [17], in assay [18] and in assay [19] was inactive.

(Values after PubChem BioAssay (EPA / NIEHS).)
